# Values joined by “and” are separate entries in the source; they are usually repeats but may differ in a detail not shown here. Identical values can stand only once. About 83,000 compounds went through this panel and 20% of them were active in at least one assay; those are over-represented in the sample as a whole.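 Values shown are percent growth following 48 h exposure of cells in 96-well plates to a single concentration of compound; below 10 was considered active.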 A number with no mark means an inactive call. Active and inactive are the calls of the source.
# Test system: MDA-MB-468 breast
# Experiment: NCI-60 one-dose screen, 48 h (100 = growth as untreated, 0 = no growth, -100 = all killed)
# Settings: 10 µM unless noted
row,Structure (SMILES),growth
1,Cc1cc(NC(=O)c2cccc(C(F)(F)F)c2)ccc1-n1ccc2c(NC(=O)c3ccccc3)nccc21,111%
2,CN1CCN(c2ccc(Nc3nc(NCCNS(=O)(=O)c4ccc5ccccc5c4)c4sccc4n3)cc2)CC1,2.8% (active)
3,COc1ccc(/C=C/C(=O)c2ccc(NC(=O)CSc3nnc(-c4ccc(OC)c(OC)c4)n3-c3ccccc3)cc2)cc1,60.2%
4,CCOC(=O)c1c(C=O)nc2ccccc2c1/C=C/c1ccc(Cl)cc1,102%
5,CCN(CC)c1ccc2nc3ccc(=[N+](CC)CC)cc-3oc2c1,-46.6% (active)
6,NC(CCC(=O)NC(CS)C(=O)NCC(=O)O)C(=O)O (configuration not stated),102%
7,NC(=O)c1ccccc1NC(=O)c1ccccc1Cl,125%
8,Oc1c(Cl)cc(Oc2cc(Cl)c(O)c(CN3CCOCC3)c2)cc1CN1CCOCC1,84%
9,CC1CCCC(C(=O)O)C1C(=O)O (configuration not stated),97%
10,COc1ccc2sc(NC(=O)CCCCCCNC(=O)C(O)(O)C(F)(F)F)nc2c1,-11.7% (active)
11,Cc1c2c(cc3c1[nH]c1ccccc13)C=NCC2,80.2%
12,COc1cc(-c2nc(N3CCN(C)CC3)c3ccccc3n2)cc(OC)c1OC,38.4%
13,COc1ccc2oc(=O)cc(C(c3ccc[nH]3)c3ccc[nH]3)c2c1,5.5% (active)
14,CC1C(=O)CCCC1=O,122%
15,Clc1ccc(-c2csc(Nc3cccc(Nc4csc(-c5ccc(Cl)cc5)n4)c3)n2)cc1,77%
16,CCCCCCCCCCCCCCCC(=O)OC1[C@@H](OC(=O)CCCCCCCCCCCCCCC)[C@@H](C(=O)N[C@@H](CCCCN)C(=O)OC)O[C@H]1n1cnc2c(=O)[nH]c(NC(=O)C(C)C)nc21 (some centres not stated),83.1%
17,C=CC(=O)Nc1cccc(-c2nc(SC)nc(NCc3ccccc3)c2C#N)c1,52.1%
18,COc1cc2ncnc(Nc3ccc(C(=O)/C=C/c4ccc(C(F)(F)F)cc4F)cc3)c2cc1OC,107%
19,COc1cc(Cl)cc(-c2nn(-c3cccc(NC(=O)Nc4ccc(Cl)c(Cl)c4)c3)cc2-c2ccncc2)c1,0.718% (active)

row,Structure (SMILES),growth
1,COc1ccc(OC)c2ncccc12,89.9%
2,OC(CNC1CCCCC1)Cn1c2ccc(I)cc2c2cc(I)ccc21 (configuration not stated),67.4%
3,O=C(Nc1ccc(OS(=O)(=O)c2ccccc2)cc1)C1CCCCC1,103%
4,CC(=C(c1ccc(OCCCN(C)C)cc1)c1ccc(OCCCN(C)C)cc1)c1ccc(Cl)cc1,80%
5,Nc1nc(-c2cccc([N+](=O)[O-])c2)c(N=Nc2ccc([N+](=O)[O-])cc2Cl)s1,-10.7% (active)
6,COc1ccc2[nH]c3nc4cnccc4cc3c2c1,117%
7,COc1ccc(-c2nc(C#N)c(NCC(c3ccc(Cl)cc3)N3CCCCC3)o2)cc1 (configuration not stated),93.3%
8,CNCCCNCCCCNCCCN1C(=O)c2ccc3c4c(ccc(c24)C1=O)C(=O)N(CCCNCc1ccccc1OC)C3=O,28.6%
9,CC1(C)CC[C@]2(C(=O)N3CCOCC3)CC[C@]3(C)C(=CC[C@@H]4[C@@]5(C)C/C(=C/c6ccccn6)C(=O)C(C)(C)[C@@H]5CC[C@]43C)[C@@H]2C1,40.8%
10,CN1CCN(Cc2ccc(NC(=O)c3cncc(C#Cc4c(N)ncc5ccc(C#N)cc45)c3)cc2C(F)(F)F)CC1,96.1%
11,O=CC(O)C(O)C(O)CO (configuration not stated),104% and 102%
12,CCC#CC[C@H]1C/C=C2/C(=O)C=C[C@@H]2C/C=C\CCCC(=O)O1,-3.46% (active)
13,Brc1ccc(Nc2nc(Nc3cnc4ccccc4c3)c3[nH]cnc3n2)cc1,65.5%
14,COc1ccccc1/C=C/C(=O)c1ccccc1,21.4%
15,O=C(O)c1cn(C2CC2)c2cc(N3CCN(C(=O)Nc4nc(-c5ccc(Br)cc5)cs4)CC3)c(F)cc2c1=O,13.7%
16,CCN1CCN(Cc2ccc(NC(=O)c3nc4ccc5[nH]ncc5c4c4c3CCCC4)cc2C(F)(F)F)CC1,-51.9% (active)
17,OCCNc1nc(NCCO)nc(Nc2ccc(C3=NN(c4ccc(Cl)cc4)C(c4ccc(Cl)cc4)C3)cc2)n1 (configuration not stated),85.7%
18,NC(=S)N/N=C\c1nccc2c(C(F)(F)C(F)(F)C(F)(F)F)cccc12,-69.7% (active)
